Experimental data taken from PubChem BioAssay (NCATS).
Several values for one entry are separate records, joined by “and”; a condition that tells them apart may be missing. Equal entries are not always repeated. Inconclusive results are not listed. Activity calls are given as the source filed them. Calls follow the shape of the dose curve; as a rule, active = well fitted inhibition curve with a large enough effect; inconclusive = small, poorly fitted or top-dose-only effect; inactive = flat fitted curve, though single readings scatter.

What was measured:
Test in all cases: qHTS profiling for inhibitors of Plasmodium falciparum proliferation (AID 504749); also: nearly all actives have a fitted effect of over 60% in size
Conditions in all cases: P. falciparum in erythrocytes, SYBR Green DNA, 72 h; series mostly up to 28.7 µM
CP265 = test system: CP265
Procedure, shortened: (§1)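 Each compound contacts P. falciparum-infected red blood cells for 72 h at 37 C; lysis buffer (Tris, EDTA, saponin, Triton X, SYBR Green I) is added and fluorescence measured next morning; values normalized to controls.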

CP266 = test system: CP266
Procedure, shortened: as §1

CP268 = test system: CP268
Procedure, shortened: as §1

CP269 = test system: CP269
Procedure, shortened: as §1

CP286 = test system: CP286
Procedure, shortened: as §1

CP291 = test system: CP291
Procedure, shortened: as §1

CP297 = test system: CP297
Procedure, shortened: as §1

CP305 = test system: CP305
Procedure, shortened: as §1

CP315 = test system: CP315
Procedure, shortened: as §1

CP325 = test system: CP325
Procedure, shortened: as §1

Measured: Potency
Potency is read from the fitted curve at half-maximal effect.

CCC1(c2ccccc2)C(=O)NC(=O)N(C(=O)c2ccccc2)C1=O (stereo not given)
inactive: all assays above

O=[N+]([O-])c1ccccc1
inactive: all assays above

CCC1(c2ccccc2)C(=O)NC(=O)NC1=O
inactive: all assays above

O=[N+]([O-])c1ccc(F)c([N+](=O)[O-])c1
inactive: all assays above

CCCCCCCCOC(=O)c1ccccc1C(=O)OCCCCCCCC
inactive: all assays above

CCC(=O)O[C@@](Cc1ccccc1)(c1ccccc1)[C@@H](C)CN(C)C
inactive: all assays above

O=C1CN(O)C(c2ccccc2)=c2cc(Cl)ccc2=N1
inactive: all assays above

c1ccc2sc(SNC3CCCCC3)nc2c1
inactive: all assays above

C[N+]1(C)CCCCC1COC(=O)C(O)(c1ccccc1)c1ccccc1 (stereo not given)
inactive: all assays above

CCCC(=O)OC(C(Cl)(Cl)Cl)P(=O)(OC)OC (stereo not given)
not listed: CP315 | CP325
inactive: all other assays above

CC(N)Cc1ccc(O)cc1 (stereo not given)
inactive: all assays above

CCCCCl
inactive: all assays above

O=C(O)C(Cl)(Cl)Cl
inactive: all assays above

CNC1(c2ccccc2Cl)CCCCC1=O (stereo not given)
inactive: all assays above

CC(=O)OC1CN2CCC1CC2 (stereo not given)
inactive: all assays above

O=c1[nH]c(=O)n(Cl)c(=O)n1Cl
inactive: all assays above

Cn1sc(Cl)cc1=O
inactive: all assays above

c1csc(C2(N3CCCCC3)CCCCC2)c1
inactive: all assays above

CC(C)CCON=O
inactive: all assays above

Clc1ccc(C2(Cn3cncn3)OCCO2)c(Cl)c1
inactive: all assays above

CC(Cc1ccccc1)NC=O (stereo not given)
inactive: all assays above

S=C(S)N1CCNCC1
inactive: all assays above

CC1CCC(C(C)C)C(OC(=O)c2ccccc2N)C1 (stereo not given)
inactive: all assays above

CCOC(=O)c1ccccc1C(=O)OCC
inactive: all assays above

O=C1CC[C@@]2(O)C3Cc4ccc(O)c5c4C2(CCN3CC2CC2)[C@H]1O5 (stereo not given in full)
inactive: all assays above

O=C/C=C/c1ccccc1
inactive: all assays above

[N-]=[N+]=CC(=O)OCC(N)C(=O)O (stereo not given)
inactive: all assays above

N#CC1(N2CCCCC2)CCCCC1
inactive: all assays above

C#CC(C)(O)CC (stereo not given)
inactive: all assays above

O=C(OCCN1CCCCC1)C(O)(c1ccccc1)c1ccccc1
inactive: all assays above

CNC(=O)OCC[N+](C)(C)C
inactive: all assays above

O=C1CCO1
inactive: all assays above

S=C=S
inactive: all assays above

O=C(NC(=O)c1c(F)cccc1F)Nc1ccc(Cl)c(Oc2ncc(C(F)(F)F)cc2Cl)c1
inactive: all assays above

O=c1[nH]cc(N(CCCl)CCCl)c(=O)[nH]1
not listed: CP325
inactive: all other assays above

COC1=CC=C2[C@H]3Cc4ccc(OC)c5c4[C@@]2(CCN3C)[C@H]1O5
inactive: all assays above

C[C@H]1CC[C@@H]2[C@@H](C)[C@H]3[C@H](C[C@H]4[C@@H]5CC=C6CC(O[C@@H]7O[C@H](CO)[C@H](O)[C@H](O[C@@H]8O[C@H](CO)[C@@H](O)[C@H](O)[C@H]8O)[C@H]7O[C@H]7O[C@@H](C)[C@H](O)[C@@H](O)[C@H]7O)CC[C@]6(C)[C@H]5CC[C@]34C)N2C1 (stereo not given in full)
inactive: all assays above

CCC1(C)CC(=O)NC(=O)C1
inactive: all assays above

COc1ccc(OC)c(C(O)C(C)N)c1 (stereo not given)
inactive: all assays above

CCOc1ccc2c3c1O[C@H]1[C@@H](O)C=C[C@H]4[C@@H](C2)N(C)CC[C@@]341
active: CP297 15.1 µM
inactive: CP265 | CP266 | CP286

c1ccc2cc(CC3=NCCN3)ccc2c1
not listed: CP266
inactive: all other assays above

CCC1(c2ccccc2)C(=O)NC(=O)N(C)C1=O (stereo not given)
not listed: CP265 | CP269 | CP305
inactive: all other assays above

CC12NC(Cc3ccccc31)c1ccccc12 (stereo not given)
active: CP265 8.91 µM | CP297 6.01 µM
inactive: CP266 | CP268 | CP305 | CP315 | CP325

CCC1(CC)C(=O)NC(=O)N(C)C1=O
not listed: CP266
inactive: all other assays above

O=C1CN=C(c2ccccc2)c2cc(Cl)ccc2N1CC1CC1
not listed: CP286
inactive: all other assays above

C=CCN1CC[C@]23c4c5ccc(O)c4O[C@H]2[C@@H](O)C=C[C@H]3[C@H]1C5
not listed: CP266
inactive: all other assays above

C[C@H]1CCC[C@H](O)CCCCCc2cc(O)cc(O)c2C(=O)O1
not listed: CP297
inactive: all other assays above

C=CCC1(C(C)CCC)C(=O)N=C(S)NC1=O (stereo not given)
inactive: CP265 | CP266 | CP286

COCC(C)N(C(=O)CCl)c1c(C)csc1C (stereo not given)
not listed: CP297
inactive: all other assays above

CCC1C(C)=NN=C(c2ccc(OC)c(OC)c2)c2cc(OC)c(OC)cc21 (stereo not given)
not listed: CP286 | CP297
inactive: all other assays above

C[C@@H](Cc1ccccc1)NCCC(c1ccccc1)c1ccccc1
inactive: CP315 | CP325

c1ccc(C2(N3CCCC3)CCCCC2)cc1
active: CP286 10 µM | CP297 15.1 µM
inactive: CP266

Oc1cccc[c]1[Hg][Cl]
active: CP265 10 µM | CP266 9.53 µM | CP268 7.57 µM | CP269 4.26 µM | CP286 7.94 µM | CP291 10.7 µM | CP297 13.5 µM | CP305 6.01 µM | CP325 12 µM

Cc1sc2ccccc2c1CC1=NCCN1
not listed: CP286 | CP297
inactive: all other assays above

CN1[C@@H]2CC[C@H]1CC(OC1c3ccccc3CCc3ccccc31)C2 (stereo not given in full)
not listed: CP286 | CP297
inactive: all other assays above

CCCCCCCCCC(=O)O[C@H]1CC[C@H]2[C@@H]3CCC4=CC(=O)CC[C@]4(C)[C@H]3CC[C@]12C
not listed: CP286
inactive: all other assays above

O=C(CCl)c1ccc(Oc2ccc(C(=O)CCl)cc2)cc1
not listed: CP266
inactive: all other assays above

CCCN1CCCC2Cc3[nH]ncc3CC21 (stereo not given)
inactive: CP265 | CP286

CCN(CC)C(=O)/C(Cl)=C(\C)OP(=O)(OC)OC
active: CP297 13.5 µM
inactive: CP265 | CP286

c1cc2c(c(NC3=NCCN3)c1)CCCC2
inactive: CP265 | CP266 | CP286 | CP325

N#CC(C#N)=Cc1cc(O)c(O)c(O)c1
active: CP266 16.9 µM | CP269 10.7 µM | CP286 10 µM | CP297 15.1 µM

COc1ccc2c(c1OC)C(=O)OC2C1c2cc3c(cc2CCN1C)OCO3 (stereo not given)
inactive: CP265 | CP286

NCC(O)c1cccc(O)c1 (stereo not given)
not listed: CP266
inactive: all other assays above

O=c1c2ccccc2[se]n1-c1ccccc1
not listed: CP265 | CP286
inactive: all other assays above

O=P(O)(O)C(Cl)(Cl)P(=O)(O)O
not listed: CP266
inactive: all other assays above

C=CCN=C=S
inactive: CP265 | CP266 | CP286 | CP325

CN1CCCC(=C(c2cccs2)c2cccs2)C1
inactive: CP266 | CP269 | CP315

CNC(=O)Oc1ccccc1C(=O)Nc1ccccc1
not listed: CP297 | CP315
inactive: all other assays above

[Cl-].[Cl-].[Hg+2]
inactive: CP266

O=[N+]([O-])c1cc(I)c(O)c(I)c1
not listed: CP266
inactive: all other assays above

F/C(COc1ccc2c(c1)[nH]c1ccccc12)=C1/CN2CCC1CC2
active: CP265 8.91 µM | CP286 7.08 µM
inactive: CP325

C/C(=C\c1csc(C)n1)[C@@H]1C[C@@H]2O[C@]2(C)CCC[C@H](C)[C@H](O)[C@@H](C)C(=O)C(C)(C)[C@@H](O)CC(=O)O1
active: CP265 0.004 µM | CP269 0.0038 µM | CP286 0.0018 µM | CP291 0.0021 µM | CP297 0.0043 µM | CP315 0.0024 µM | CP325 0.0027 µM

C=CCN(C1=NCCN1)c1c(Cl)cccc1Cl
not listed: CP291
inactive: all other assays above

CC(C)(C)c1cc(O)ccc1O
active: CP265 11.2 µM and 12.6 µM | CP269 13.5 µM | CP286 3.98 µM | CP291 15.1 µM | CP297 12 µM | CP305 13.5 µM
inactive: CP266 | CP315

CCOP(=O)(OCC)O/C(=C/Cl)c1ccc(Cl)cc1Cl
not listed: CP265 | CP291
inactive: all other assays above

OC(c1ccccc1)(c1ccccc1)C1CN2CCC1CC2 (stereo not given)
not listed: CP266 | CP297
inactive: all other assays above

O=C(NCNC(=O)NC1C(=O)NC(=O)N1CO)NC1C(=O)NC(=O)N1CO (stereo not given)
not listed: CP268
inactive: all other assays above

COc1ccc2c3c1O[C@H]1C(=O)CC[C@H]4[C@@H](C2)N(C)CC[C@]314
not listed: CP266
inactive: all other assays above
